S-ASM inh = inhibitors of human secretory acid sphingomyelinase; P17405; placental ASM, HMU-PC fluorogenic substrate, 60 min; Potency, µM (highest dose often 57.5 µM), for inactives: at the top dose activity change, negative = inhibition, actives largely listed as inhibitors; hit rate 0.006% among 340,000; further: potency means the concentration at half of the fitted maximal effect
Target sequence (P17405 47-631 limits assumed): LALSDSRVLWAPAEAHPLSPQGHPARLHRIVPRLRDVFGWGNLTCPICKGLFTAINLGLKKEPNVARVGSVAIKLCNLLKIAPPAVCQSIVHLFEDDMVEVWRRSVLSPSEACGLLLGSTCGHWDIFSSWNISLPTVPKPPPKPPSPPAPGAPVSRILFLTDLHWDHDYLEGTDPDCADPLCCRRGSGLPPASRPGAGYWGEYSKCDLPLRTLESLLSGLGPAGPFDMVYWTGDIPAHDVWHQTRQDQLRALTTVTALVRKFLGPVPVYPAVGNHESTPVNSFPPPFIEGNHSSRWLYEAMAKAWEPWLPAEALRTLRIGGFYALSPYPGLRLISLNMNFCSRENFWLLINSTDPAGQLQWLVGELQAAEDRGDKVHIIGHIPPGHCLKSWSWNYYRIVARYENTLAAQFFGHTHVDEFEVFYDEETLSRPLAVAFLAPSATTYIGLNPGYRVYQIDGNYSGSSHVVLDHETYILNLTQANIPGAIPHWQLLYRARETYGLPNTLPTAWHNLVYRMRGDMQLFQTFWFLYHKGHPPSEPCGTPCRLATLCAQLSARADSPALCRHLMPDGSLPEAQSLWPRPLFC
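Human placenta-derived ASM preincubated with compound 10 min at room temperature, then reacted with 9 uM (final) fluorogenic HMU-PC substrate for 60 min at 37 C. Stop solution raises pH to 10; fluorescence read at Ex 386/Em 447 nm.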
SW480 rerep = induces DNA re-replication in SW480 colon adenocarcinoma cells | SW480 DNA re-replication, Hoechst DNA content imaging, 48 h | Potency, µM (doses to about 46.1 µM), for inactives: at the top dose re-replication activation, most hits filed as activators | hit rate 1.8% among 340,000 | AID 624297; further: potency means the concentration at half of the fitted maximal effect; % of control where 0% means no effect; nearly all actives have a fitted effect of over 55% in size
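Quantitative HTS format with DMSO vehicle controls; 48 hr drug incubation at 37 C, then 40 min Hoechst staining and scanning imager measurement at 405 nm excitation.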
KB-3-1 cytotox = kills parental KB-3-1 adenocarcinoma cells. Potency, µM (series often up to 46.1 µM), usual class: cytotoxic. KB-3-1 viability, CellTiter-Glo ATP luminescence, 72 h. hit rate 1.4% among 400,000; further: potency means the concentration at half of the fitted maximal effect; on the % scale 0 is the no-effect control and ±100 the full control effect; nearly all actives have a fitted effect of over 60% in size
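Screening of KB-3-1 cells (DMEM, 10% FBS, phenol-red free) ran from lowest to highest compound concentration; after 72 h at 37 °C viability was read luminescently and curves fitted.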
KB-V1 cytotox = KB-V1 MDR subline cytotoxicity; AID 1347076; Potency, µM (highest dose often 46.1 µM), hits mostly cytotoxic; KB-V1 MDR cells viability, CellTiter-Glo, 72 h; hit rate 3.4% among 400,000; further: potency means the concentration at half of the fitted maximal effect; on the % scale 0 is the no-effect control and ±100 the full control effect; nearly all actives have a fitted effect of over 60% in size
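KB-V1, DMEM (no phenol red) + 10% FBS; cpd pin-transferred, titration series; 72 h, 37 degrees C; CellTiter-Glo, luminescence. Data normalized, curve-fit.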
Giardia killer = kills Giardia lamblia; Giardia lamblia trophozoite viability; activity change, % at 7.66 µM, hits read low; hit rate 0.15% among 340,000; AID 540267; in the data active means activity change below about -80%; inconclusive means between about -30% and that limit;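 further: parasites exposed to compound for two days anaerobically before the ATP read; on the % scale 0 is the no-effect control and ±100 the full control effect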
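Compounds were tested on trophozoites seeded at 100 cells/well and held 48 hrs at 37 deg C anaerobically. An ATP-based luminescent kit measured the remaining live cells.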
MCF10A rerep = inducers of DNA re-replication in MCF 10A breast cells; MCF 10A DNA re-replication, Hoechst nuclear intensity, 48 h; Potency, µM (doses to about 46.1 µM), without a hit: top-dose activity, positive = re-replication, hits mostly activators; hit rate 2.9% among 350,000; AID 624296; further: potency means the concentration at half of the fitted maximal effect; % of control where 0% means no effect; nearly all actives have a fitted effect of over 50% in size
The depositor's hits bear a star; i = inactive; u = inconclusive; x = no result given; ! = repeats disagree; [ ] = dose if it differs, or a comment. In the library only some 6.9% were active in any assay of this set; here they are far more common. Unless noted, the call rests on the fitted dose curve; in most records, active means well fitted curve in the direction sought with a large enough effect; inconclusive means small, poorly fitted or top-dose-only effect, or another doubt; inactive means no such curve, though single readings can be large; an effect the other way counts as inactive or inconclusive.

SMILES | S-ASM inh | SW480 rerep | KB-3-1 cytotox | KB-V1 cytotox | Giardia killer | MCF10A rerep
CCC1(O)C(=O)OCc2c1cc1n(c2=O)Cc2cc3c(N)cccc3nc2-1 (stereo not given) | 16.0% | u | 0.206µM* | 1.46µM* | 11.5 | -10.0%
CCOC(=O)[C@]12Cc3cc(C)ccc3[C@H]1N(C)C(=O)c1ccccc12 | x | x | i | i | x | x
CC12Cc3cnoc3C=C1CCC1C2CCC2(C)C1CCC2(C)O (stereo not given) | -10.1% | 1.1% | 6.51µM* | u | -11.9 | u
CCN(C[C@H]1N[C@@](C)(C(=O)OC)[C@H]2C(=O)N(Cc3ccccc3)C(=O)[C@@H]12)C(=O)Nc1ccccc1 | 1.3% | u | i | i | 12.3 | 1.2%
OCCN1CCN(CCCN2c3ccccc3Sc3ccc(C(F)(F)F)cc32)CC1 | -1.1% | u | i | u | -11.7 | 23.1µM*!
COc1ccc(C2=CC(c3ccc(OC)c(OC)c3)c3c(c4ccccc4oc3=O)O2)cc1OC (stereo not given) | -10.7% | 13µM* | u | i | 4.9 | 2.91µM*
CC(C)(O)/C=C/C(=O)[C@](C)(O)C1[C@H](O)C[C@@]2(C)C3CC=C4C(C[C@H](O)[C@@H](O)C4(C)C)[C@]3(C)C(=O)C[C@]12C (stereo not given in full) | 3.1% | u | u | i | 6.5 | 1.3µM*
O=C1CN=C(c2cc([N+](=O)[O-])ccc2Cl)c2cc([N+](=O)[O-])ccc2N1 | -6.6% | 1.64µM* | i | i | 4.3 | u
CC(=O)OCC12CC(OC(=O)CC(C)C)C(C)=CC1OC1C(O)C(OC(C)=O)C2(C)C12CO2 (stereo not given) | 2.2% | u | 0.0092µM* | u | u | u
COc1ccc(NC(=O)c2cccn(Cc3ccc(Cl)cc3)c2=O)c(OC)c1 | x | x | i | u | x | x
CC(CCl)OC(C)CCl (stereo not given) | -0.4% | u | i | i | -3.2 | 2.1%
CN1CCCC1c1cccnc1 (stereo not given) | 0.0% | -0.5% | i | i | u | -1.2%
N#Cc1cc2c(nc1SCC(=O)Nc1ccc(F)c(Cl)c1)C1CCN2CC1 | x | x | i | 14.6µM* | x | x
O=C(CO)C(O)C(O)C(O)CO (stereo not given) | 5.6% | u | i | i | 9.1 | -8.9%
C=C1C(=O)OC2CC3(C)OC3CCC(C)=CC(OC(C)=O)C12 (stereo not given) | 4.3% | 3.7% | u | i | -11.5 | 5.17µM*
Cn1c(O)c(C(=Nc2ccccc2)SCc2ccc(Cl)cc2)c(=O)n(C)c1=O | -2.6% | 28.0% | u | 5.17µM* | -0.4 | u
CCOC(=O)c1c(N)n(CCN2CCCCC2)c2nc3ccccc3nc12 | i | 19.5% | i | i | 3.4 | u
Cc1ccc2c(c1)C1CN(C)CCC1N2C(=O)c1cccs1 (stereo not given) | -1.7% | -6.9% | i | i | 23.0 | -4.2%
CC(=NCc1ccc(F)cc1)c1c(O)n(C)c(=O)n(C)c1=O | -1.7% | -14.8% | 5.8µM* | u | 9.3 | u
Nc1c(C(=O)NCCN2CCOCC2)c2nc3ccccc3nc2n1Cc1ccco1 | i | 8.2µM* | i | i | -24.6 | 6.51µM*
N#CSCC(=O)N1c2ccccc2CCc2ccccc21 | 3.1% | u | u | 23.1µM* | 9.3 | u
CCC(=O)[C@@H](C)[C@@H](O)[C@H](C)C[C@@H](C)C1OC(=O)C[C@@]2(O)CC=C(C)C(O2)C(C)=CCCC[C@H](O[C@H]2C[C@@H](OC(N)=O)[C@H](O)[C@@H](C)O2)C=C[C@H](C)C[C@H]1C (stereo not given in full) | x | x | 0.651µM* | u | x | x
CCCC(C)C1(CC)C(=O)NC(=S)NC1=O (stereo not given) | x | 1.0% | x | x | x | -1.5%
Cc1ccc(-c2nc3c(=O)n(C)c(=O)nc-3n(C)n2)cc1 | x | x | 2.59µM* | 7.31µM* | -94.9* | x
CC(=O)OO | x | 1.7% | x | x | x | -2.8%
SMILES | S-ASM inh | SW480 rerep | KB-3-1 cytotox | KB-V1 cytotox | Giardia killer | MCF10A rerep
O=C(CCN1CC2CCC(CC2)C1)c1cccs1 | 0.0% | u | i | i | -15.0 | 10.3µM*
C=C1C(=O)O[C@@H]2C[C@@H](C)[C@H]3C=CC(=O)[C@]3(O)C[C@@H]12 | 4.8% | u | i | i | 7.1 | u
C=CCNc1nnc(Sc2ncccc2[N+](=O)[O-])s1 | -4.2% | u | i | i | -1.6 | u
O=C(CCC1CCCN(Cc2cccc3c2OCO3)C1)NCc1ccc(F)c(F)c1 (stereo not given) | 3.2% | -76.2% | i | i | 2.1 | -13.3%
C[C@H]1C=CC(=O)O[C@H]1c1ccccc1 | 2.9% | -7.0%[9.22 µM] | 20.6µM* | u | 2.7 | u
Clc1ccccc1Cl | x | -8.5% | x | x | x | -1.0%
N#Cc1cc2c(nc1SCC(=O)Nc1ccc(OC(F)(F)F)cc1)C1CCN2CC1 | x | x | u | i | x | x
Cc1cc(-c2ccccc2)cc(C)[n+]1Cc1ccccc1 | 4.6% | -18.4%[9.22 µM] | 5.8µM* | i | -0.7 | -14.3%
Cc1ccc(Cl)c(O)c1 | x | 4.5% | x | x | x | 1.6%
OC(O)C(Cl)(Cl)Cl | x | 0.9% | x | x | x | -6.3%
CC(C)n1c(=O)c(C=Nc2cccc([N+](=O)[O-])c2)c(O)n(CCc2ccccc2)c1=O | -4.6% | -2.9% | i | i | 0.1 | 23.1µM*
Fc1ccc(C(OCCN2CCN(CCCc3ccccc3)CC2)c2ccc(F)cc2)cc1 | -3.0% | u | u | 16.4µM* | 11.1 | 21.1µM*
CCCCn1c(NC(=O)c2ccc(Br)o2)c(C(=O)OCC)c2nc3ccccc3nc21 | i | 16.4µM*! | i | i | -5.0 | 18.4µM*!
Nc1c(C(=O)NCCc2ccccc2)c2nc3ccccc3nc2n1CCN1CCOCC1 | i | 7.8% | i | 23.1µM* | -14.5 | 1.3%
C[N+]12CCC(CC1)C(OC(=O)C(O)(c1ccccc1)c1ccccc1)C2 (stereo not given) | -0.9% | 0.2% | i | i | 11.8 | 8.1%
CCOC(=O)[C@]12Cc3cc(C)ccc3[C@H]1N(C)C(=O)c1cc(OC)ccc12 | x | x | 7.31µM* | i | x | x
N#Cc1cc2c(nc1SCC(=O)Nc1cccc(C(F)(F)F)c1)C1CCN2CC1 | x | x | u | 9.2µM* | x | x

Screens deposited in PubChem BioAssay by National Center for Advancing Translational Sciences (NCATS).
